HT1080NT lethal: kills 2HG-producing HT-1080-NT fibrosarcoma cells. HT-1080-NT fibrosarcoma viability, CellTiter-Glo ATP luminescence, 48 h. Potency, µM (series often up to 46.1 µM), for inactives: at the top dose activity, negative = less viability, usual class: cytotoxic. actives 1.6% (n = 360,000);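 also: NT is the 2HG producing partner of a matched IDH1 knockdown line; 0% = DMSO-treated cells and -100% = media-only wells without cells; nearly all actives have a fitted effect of over 55% in size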
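Toxicity toward the 2HG-producing NT line was scored as %Activity, normalised to DMSO and no-cell wells, from CellTiter-Glo luminescence after 48 hours' treatment.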
TGFb SMAD3 inh: blocks TGF-b signaling; actives 1.2% (n = 410,000); HepG2 CAGA-GFP TGF-b/SMAD3 reporter, GFP fluorescence, 18 h; TGF-beta stimulated, 500 pg/mL final; Potency, µM (doses to about 46.1 µM), for the others: at the top dose activity, negative = inhibition, hits mostly inhibitors; also: % is scaled to controls: 0 for no effect and ±100 for the full control effect; nearly all actives have a fitted effect of over 65% in size
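Cell-based qHTS in HEPG2 carrying a CAGA-GFP Smad reporter; compounds added before 500 pg/mL final TGF-beta, 18 h incubation at 37 degrees C, GFP fluorescence quantified per cell by imaging cytometry.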
HT1080 IDH1KD tx: HT-1080 IDH1 knockdown cell toxicity (counter line); actives 2% (n = 360,000); HT-1080 IDH1 knockdown viability, ATP luminescence, 48 h; AID 686971; Potency, µM (top dose mostly 46.1 µM), for inactives: at the highest dose activity, negative = toxicity, hits mostly cytotoxic;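 also: 0% = DMSO wells and -100% = cell-free medium wells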
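IDH1KD HT-1080 cells, 750/well, RPMI + 5% FBS; compound pinned after 2 h settling; 48 h, 37 °C; CellTiter-Glo luminescence; % activity normalised to DMSO and no-cell wells; curves fitted, classed by r2 and efficacy.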
S2 tox: viability counter-screen for ATXN expression inhibitors. Potency, µM (series often up to 56.7 µM), most hits filed as cytotoxic. actives 0.49% (n = 400,000). S2 cells (HEK-293 line with an ATXN2-luciferase reporter) viability, CellTiter-Fluor protease fluorescence, 24 h. AID 651635; also: nearly all actives have a fitted effect of over 40% in size
HepG2 viability: counter-screen for TGF-b inhibitors: cytotoxicity in HepG2 cells; actives 0.76% (n = 410,000); Potency, µM (doses to about 46.1 µM), inactives show top-dose activity change, negative = cytotoxicity, hits mostly cytotoxic; HepG2 CAGA-GFP viability, ATP luminescence, 18 h
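CellTiter-Glo luminescence gave cytotoxicity after 18 hours at 37 degrees C. The cells were HepG2 CAGA-GFP in 1% FBS DMEM, stimulated with 500 pg/mL TGF-beta after compound addition. %Activity was normalised to no-cell wells (complete cell-killing) and DMSO (no toxicity), and curves were fitted and classified.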
ATXN2 expr inh: inhibitors of ATXN2 expression. HEK-293 ATXN2-luciferase reporter, luminescence, 24 h. Potency, µM (top dose mostly 57 µM), for the others: at the top dose activity change, negative = inhibition, most hits filed as inhibitors. actives 0.72% (n = 360,000); also: % is scaled to controls: 0 for no effect and ±100 for the full control effect; nearly all actives have a fitted effect of over 55% in size
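ATXN2-luciferase reporter cells (luciferase flanked by upstream and downstream ATXN2 gene portions) were treated 24 h at 37 °C with compounds at up to 57 uM. SteadyGlo luminescence gave expression; GF-AFC fluorescence gave viability.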
An asterisk follows results filed as active. The list is not random: actives were taken first. Their share in the collection is about 3.9%. Calls follow the shape of the dose curve; as a rule, active = well fitted curve in the direction sought with a large enough effect; inconclusive = small, poorly fitted or top-dose-only effect, or another doubt; inactive = no such curve, though single readings can be large; an effect the other way counts as inactive or inconclusive. Potency is read from the fitted curve at half-maximal effect.

COc1cc2c(Oc3ccc(NC(=O)C4(C(=O)Nc5ccc(F)cc5)CC4)cc3F)ccnc2cc1OCCCN1CCOCC1 was read as ATXN2 expr inh 27µM*.
For COC(=O)NC(=S)Nc1ccc(Oc2ccc(Cl)cc2)c(Cl)c1 the results were HT1080NT lethal inconclusive, TGFb SMAD3 inh -28%, HT1080 IDH1KD tx -22%, S2 tox inactive, HepG2 viability -22% and ATXN2 expr inh -18%.
`CC1CN(S(=O)(=O)c2ccc(C(=O)NCCCn3ccnc3)cc2)CC(C)O1` (configuration not stated) gave HT1080NT lethal 2.1µM*, TGFb SMAD3 inh 5%, HT1080 IDH1KD tx 1.8µM*, S2 tox inactive, HepG2 viability 1% and ATXN2 expr inh -31%.
CCOC(=O)COc1ccc(S(=O)(=O)c2ccc(OCC(=O)OCC)cc2)cc1 was read as HT1080NT lethal 4%, TGFb SMAD3 inh -4%, HT1080 IDH1KD tx -10%, S2 tox inactive, HepG2 viability 13µM* and ATXN2 expr inh 5%.
For O=C(NCc1ccco1)C1Cc2c(-c3cccc(F)c3)ccnc2O1 (configuration not stated) the results were HT1080NT lethal inconclusive, TGFb SMAD3 inh -18%, HT1080 IDH1KD tx 0.73µM*, S2 tox inactive, HepG2 viability -21% and ATXN2 expr inh -9%.
COc1ccc(CNC(=O)CSc2nnc3c(n2)[nH]c2ccc(C)cc23)cc1 was read as HT1080NT lethal 1%, TGFb SMAD3 inh 15%, HT1080 IDH1KD tx 3%, S2 tox inactive, HepG2 viability 3% and ATXN2 expr inh 8%.
Screening O=S(=O)(c1ccccc1)N1CCN=C1SCc1cccc(Cl)c1 returned HT1080NT lethal -10%, TGFb SMAD3 inh 13µM*, HT1080 IDH1KD tx -17%, S2 tox inactive, HepG2 viability -8% and ATXN2 expr inh -13%.
Screening c1ccc(CCNc2ncnc3scc(C4COc5ccccc5O4)c23)cc1 (configuration not stated) returned HT1080NT lethal -26%, TGFb SMAD3 inh 16µM*, HT1080 IDH1KD tx -30%, S2 tox inactive, HepG2 viability -47% and ATXN2 expr inh -27%.
For CCOc1cc(-c2c(C#N)c(N)nc3c2CCc2ccccc2-3)ccc1O the results were HT1080NT lethal -28%, TGFb SMAD3 inh inconclusive, HT1080 IDH1KD tx inconclusive, S2 tox inconclusive, HepG2 viability 13µM* and ATXN2 expr inh 43%.
Nc1nc(=O)n([C@@H]2O[C@H](CO)[C@@H](O)[C@@H]2F)cc1I was read as S2 tox inactive and ATXN2 expr inh -4%.
`CCn1nc(C)c2c(-c3ccccc3)cc(=O)n(C(C)C(=O)NCCc3ccccc3)c21` (configuration not stated) gave TGFb SMAD3 inh inconclusive, S2 tox inconclusive, HepG2 viability -22% and ATXN2 expr inh inconclusive.
`O=C(CCl)N(c1ccccc1)C1CCCCC1` gave HT1080NT lethal 5.2µM*, TGFb SMAD3 inh inconclusive, HT1080 IDH1KD tx 3.3µM*, S2 tox inconclusive, HepG2 viability 18µM* and ATXN2 expr inh inconclusive.
Screening COc1ccccc1OCc1nnc(-c2ccccc2)o1 returned HepG2 viability -7%.
Screening COC(=O)c1c(C)oc2ccc(N(C(=O)c3ccncc3)S(=O)(=O)c3ccccc3)cc12 returned HT1080NT lethal -29%, TGFb SMAD3 inh -17%, HT1080 IDH1KD tx -28%, S2 tox inconclusive, HepG2 viability -1% and ATXN2 expr inh -26%.
For O=c1/c(=C/c2ccccn2)sc2nc3ccccc3n12 the results were HT1080NT lethal 6%, TGFb SMAD3 inh -12%, HT1080 IDH1KD tx 10%, S2 tox inactive, HepG2 viability -16% and ATXN2 expr inh -35%.
`O=C(c1ccco1)N1CCN(C(=O)c2ccco2)C1=S` gave HT1080NT lethal inconclusive, TGFb SMAD3 inh 11µM*, HT1080 IDH1KD tx 16µM*, S2 tox inconclusive, HepG2 viability -11% and ATXN2 expr inh -34%.
For COc1ccc(C(=O)c2ccc(N(C)C)cc2)c(OC)c1 the results were HT1080NT lethal 3.5µM*, TGFb SMAD3 inh -1%, HT1080 IDH1KD tx 2.5µM*, S2 tox inactive, HepG2 viability 3% and ATXN2 expr inh 16%.
`Cc1ccc2c(c1)C(c1ccccc1)N(C(=O)Cc1ccc(F)cc1)CC(=O)N2` (configuration not stated) gave TGFb SMAD3 inh inconclusive, S2 tox inconclusive, HepG2 viability -5% and ATXN2 expr inh 3%.
`CCOC(=O)N1CCC(c2cc(=O)n3[nH]c(-c4ccccc4)cc3n2)CC1` gave HT1080NT lethal 13%, TGFb SMAD3 inh inconclusive, HT1080 IDH1KD tx 12%, S2 tox inactive, HepG2 viability -10% and ATXN2 expr inh 4%.
`COc1cc(CN2CCc3nnc(C(NS(C)(=O)=O)C(C)C)n3CC2)ccc1F` (configuration not stated) gave S2 tox inactive.
Cc1ccc(-n2cc(CNCCc3ncc(C)[nH]3)c(-c3ccc(F)cc3)n2)cc1 was read as HT1080NT lethal 16µM*, TGFb SMAD3 inh inconclusive, HT1080 IDH1KD tx 21µM*, S2 tox inconclusive, HepG2 viability -102% and ATXN2 expr inh 25µM*.
For O=C(NCc1ccco1)c1cccc(NC(=O)c2ccco2)c1 the results were HT1080NT lethal inconclusive, TGFb SMAD3 inh -7%, HT1080 IDH1KD tx -16%, S2 tox inactive, HepG2 viability -33% and ATXN2 expr inh -10%.
Screening Clc1ccccc1/C=C/c1nc(-c2ccccn2)no1 returned HT1080NT lethal -8%, TGFb SMAD3 inh 28%, HT1080 IDH1KD tx -17%, S2 tox inactive, HepG2 viability -24% and ATXN2 expr inh 5µM*.
For O=C(CCl)Nc1ccc(-c2ccccc2)cc1 the results were HT1080NT lethal 4.6µM*, TGFb SMAD3 inh inconclusive, HT1080 IDH1KD tx 9.2µM*, S2 tox 10µM* and HepG2 viability 11µM*.
`Cn1nccc1C(=O)NCC1CCC2(CCN(Cc3ccc(-c4ccc(Cl)cc4)o3)CC2)O1` (configuration not stated) gave S2 tox inactive.
`COc1ccc(CCNCc2ccc(OCc3ccccc3)cc2)cc1` gave HT1080NT lethal inconclusive, TGFb SMAD3 inh inconclusive, HT1080 IDH1KD tx 18µM*, S2 tox inactive, HepG2 viability -101% and ATXN2 expr inh -29%.
For N#Cc1c(-c2ccccc2)c(-c2ccccc2)nn(CC(=O)NNC(=O)Nc2ccc(Cl)cc2)c1=O the results were HT1080NT lethal 6.5µM*, TGFb SMAD3 inh inconclusive, HT1080 IDH1KD tx 5.8µM*, S2 tox inconclusive, HepG2 viability -13% and ATXN2 expr inh -29%.
